The full ranking holds about 39,000 sequences; the median of “fluorescence intensity (a.u.)” is about 4,300, and the highest 2% start at about 39,000. This is one part of a sample in which the highest values are shown more often than they occur.

The target of the assay is T1, OsSMF1 (Oryza sativa, UniProt Q6ZLB0 1-436).
T1 sequence: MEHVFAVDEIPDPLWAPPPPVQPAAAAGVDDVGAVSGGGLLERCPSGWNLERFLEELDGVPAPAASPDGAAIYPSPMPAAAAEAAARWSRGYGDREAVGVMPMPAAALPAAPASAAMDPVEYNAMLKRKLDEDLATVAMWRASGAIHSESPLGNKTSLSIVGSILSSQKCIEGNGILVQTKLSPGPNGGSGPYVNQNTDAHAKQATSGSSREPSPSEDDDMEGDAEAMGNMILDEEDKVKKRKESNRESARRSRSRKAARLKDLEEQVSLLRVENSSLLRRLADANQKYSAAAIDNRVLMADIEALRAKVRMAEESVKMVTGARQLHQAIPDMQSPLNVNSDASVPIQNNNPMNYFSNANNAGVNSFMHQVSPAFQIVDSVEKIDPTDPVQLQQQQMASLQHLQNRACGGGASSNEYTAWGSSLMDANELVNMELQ
Kind of assay: protein-binding microarray (RPBM); PBS, 2% BSA, 51.3 ng/ul salmon testes DNA, 50 uM zinc acetate, 200 nM TF, 25 C, 1 h; high values mean tight binding. The following applies: protein: recombinant; tags: N-terminal polyhistidine and DsRed monomer fusion (pET32a); chain copies: 2; label: CyDye5-dUTP incorporated in the synthesized complementary strand; 3' TTTTT single-stranded linker to array surface; dsDNA, one strand shown. In short, it runs like this: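 Ni–NTA purification followed expression in E. coli BL21-CodonPlus of transcription factors fused N-terminally to a polyhistidine tag and DsRed. At 200 nM in PBS with 2% BSA, salmon testes DNA and 50 µM zinc acetate, the protein was incubated for 1 h at 25 °C with a custom Agilent array that had been primer-extended with Cy5-dUTP and blocked with 2% BSA. After washing, the array was read on an Axon 4000B scanner. The binding signal is per-feature fluorescence intensity in arbitrary units.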
In the case of “CCCCACCGACGGCGTGCAAAGCGGCCACCCAGCTCGACGCCGGAGTCACCTAGTGCAG”, the binding signal was 8120 fluorescence intensity (a.u.). The same measure for “CTTGGTGGTTTTATAGGGTGGTTTCGCTGACGTGGCGTGGCGGAGTCACCTAGTGCAG”: 44600 fluorescence intensity (a.u.); for “AGATTGCCATCGGACGCAGTAAAACGTGTCACTACCCCACCGGAGTCACCTAGTGCAG”: 7590 fluorescence intensity (a.u.). Take “AAACCCAAGCAAACCAGCAGCTACTAAGCAAAGCACAACCCGGAGTCACCTAGTGCAG”: the binding signal was 33900 fluorescence intensity (a.u.).

On to “AGATTAAGGAGTCCTCCATCTATATAATCCAATCTATCTCCGGAGTCACCTAGTGCAG”, for which the binding signal is 21400 fluorescence intensity (a.u.). With “CGGTGGCAGCCCGGCGGCGTGGAGCGCGCTGCTTAGCGCGCGGAGTCACCTAGTGCAG”, the binding signal was 53600 fluorescence intensity (a.u.).

Take “AAGCGATGGAAGCAGCAGACGTGTCGCACGGGAATTTGAGCGGAGTCACCTAGTGCAG”: the binding signal was 5240 fluorescence intensity (a.u.). The value for “CATATAATTGATAGCAGCATGACAGATTGCCAGTTAGCCGCGGAGTCACCTAGTGCAG” was 3290 fluorescence intensity (a.u.). The value for “ACCACATCCACTGCCGCGCCACGCCTCTCGGCCGCCACACCGGAGTCACCTAGTGCAG” was 3770 fluorescence intensity (a.u.). Consider “CGGTTGAATTGTTCTTGGCATCATCGGGTGTAACCGTGTACGGAGTCACCTAGTGCAG”, for which the binding signal was 3350 fluorescence intensity (a.u.). Consider “GTCGCCGCCGCTCCTCCACCCCACGTGCCCCTCGTGGTGGCGGAGTCACCTAGTGCAG”, for which the binding signal was 4350 fluorescence intensity (a.u.). Consider “ATTGACATGGAGTCATGGACACTCTCCCTGCCTCCTCCCTCGGAGTCACCTAGTGCAG”, for which the binding signal was 3370 fluorescence intensity (a.u.). Consider “CAGGTACTTAACTTTAGTCCCTGTCTTTAGACACTAATTTCGGAGTCACCTAGTGCAG”, for which the binding signal was 5100 fluorescence intensity (a.u.).

With “GATGGAGACCCTGTGCGAACTGACAGTAATAGGGCTGGAACGGAGTCACCTAGTGCAG”, the binding signal was 39400 fluorescence intensity (a.u.). In the case of “ACAAGAGCCAGCGCGGCGTGTGTGCGCGATTTCTCTCTTCCGGAGTCACCTAGTGCAG”, the binding signal is 3210 fluorescence intensity (a.u.). On to “GCAGCGCCATGAAAGCGCATGGCATGCATGCACTGCACTGCGGAGTCACCTAGTGCAG”, for which the binding signal is 3520 fluorescence intensity (a.u.). As for “ATGTCTTAAGCAAGTTTTGACATCCTCATTACAGTGCGGCCGGAGTCACCTAGTGCAG”, the binding signal was 3390 fluorescence intensity (a.u.). Take “GATTGTTGGTAGCTAGGTAGCTGTGGCCAAGAAAGTGAGACGGAGTCACCTAGTGCAG”: the binding signal was 3810 fluorescence intensity (a.u.). “TCCACCACCGCCTGCCTCCATCCACCTCCACTGCAACCTCCGGAGTCACCTAGTGCAG”: the binding signal is 3670 fluorescence intensity (a.u.).

As for “GTGGGCTTAGACGGCCCAGTCATGACCCTTTCATTTCGTGCGGAGTCACCTAGTGCAG”, the binding signal is 3440 fluorescence intensity (a.u.). The same measure for “GGAATGGATAGTGTTCTCGGAAGGAAATTGGTGCTGATGTCGGAGTCACCTAGTGCAG”: 45600 fluorescence intensity (a.u.); for “AAAGTCAATATAGGAATACAATTTAGAAGTAACTTAAATTCGGAGTCACCTAGTGCAG”: 25600 fluorescence intensity (a.u.). In the case of “GGCTGACGGCTGGTGAGAAGCCACGTCAGCATTTAATTCCCGGAGTCACCTAGTGCAG”, the binding signal was 13100 fluorescence intensity (a.u.). The same measure for “AATTACATAATTTTAATACGAAGATGAATGATCAAATATACGGAGTCACCTAGTGCAG”: 56600 fluorescence intensity (a.u.).

On to “GGGCTCATCTTCACCGTTGTCATTCAGTTATTCACATAAGCGGAGTCACCTAGTGCAG”, for which the binding signal is 3360 fluorescence intensity (a.u.). In the case of “CGCTCCTCGCCGCCTTGAACCTCACAGCGAAACCTGATCACGGAGTCACCTAGTGCAG”, the binding signal is 3270 fluorescence intensity (a.u.). For the sequence “CAGCAGCAACGAAATCAGAACGAGGCGCAGGAAGAAGAAACGGAGTCACCTAGTGCAG”, the binding signal was 28000 fluorescence intensity (a.u.). The value for “TTTGCCCATTTTATTCCCTTGCGTCATCCATTTACTGCTTCGGAGTCACCTAGTGCAG” was 13800 fluorescence intensity (a.u.); that for “TCCACCCCACGTCCTCCTCCTCCCCAGCAGTCCCACCCGCCGGAGTCACCTAGTGCAG” was 3570 fluorescence intensity (a.u.); that for “AACATCATATATTGATGATTATTTGCTGCATAAGGAGATGCGGAGTCACCTAGTGCAG” was 4070 fluorescence intensity (a.u.).

“ACGCAGTCACGCAGACCACAGGGCGATGCAGCGGACCGACCGGAGTCACCTAGTGCAG”: the binding signal was 40900 fluorescence intensity (a.u.).

Turning to “CTTCTTCTTGTGATGCTTATATATGACTATGTATGTAGTGCGGAGTCACCTAGTGCAG”, the binding signal was 3940 fluorescence intensity (a.u.).

“GTCCGTCTTGTTTTCTCCTGCGTCACAATTGTCCCGTATTCGGAGTCACCTAGTGCAG”: the binding signal was 4280 fluorescence intensity (a.u.). Regarding “ATATGAGATATTTCATATGCTGTTTATTGCTGCTGCCAGACGGAGTCACCTAGTGCAG”, the binding signal was 6080 fluorescence intensity (a.u.).

As to “CGTGCCGACGCGTGCCTCGCCAACGTGTCGCAACGCCTCACGGAGTCACCTAGTGCAG”, the binding signal is 8980 fluorescence intensity (a.u.). Regarding “GGGTCATATAGAGACGACGATCAAATTTACCTTATTTTAACGGAGTCACCTAGTGCAG”, the binding signal is 3240 fluorescence intensity (a.u.). As to “GCCCAGCGTGCACGGCGCGACGGACTCGCGCGGCACTAGCCGGAGTCACCTAGTGCAG”, the binding signal was 5790 fluorescence intensity (a.u.). The value for “AGCCCACGTCCAGCTCACACACGCACCCACAACCGACCCACGGAGTCACCTAGTGCAG” was 6070 fluorescence intensity (a.u.). Regarding “GGCAATCATCTTGAAGCATATCAACCCAACCTGATGTTGTCGGAGTCACCTAGTGCAG”, the binding signal is 28100 fluorescence intensity (a.u.).

Consider “AAATCAGGAGCCTCTGCCATTGGTTTGTGAAGCTACATCGCGGAGTCACCTAGTGCAG”, for which the binding signal was 65500 fluorescence intensity (a.u.). With “TGATAATAATTATTTCTTGGTCTTTAAATTAAGGGTGATTCGGAGTCACCTAGTGCAG”, the binding signal was 14800 fluorescence intensity (a.u.).

For the sequence “TCATTGGTATCTCAATGACATGTAGGACCTACATGAGTCACGGAGTCACCTAGTGCAG”, the binding signal is 8190 fluorescence intensity (a.u.). The value for “GTATTGGAGCTCTACAGTTCGGTCTACTCCTCTCTGTTGCCGGAGTCACCTAGTGCAG” was 27500 fluorescence intensity (a.u.); that for “ACTACACCGTCGCAGCGCACCCACGTGACACGCAGCCACACGGAGTCACCTAGTGCAG” was 4730 fluorescence intensity (a.u.); that for “ATTTTATTGGGATCAAATTACCACGTAGGCGCCACGTCAACGGAGTCACCTAGTGCAG” was 20900 fluorescence intensity (a.u.).

For the sequence “TTATACATGCTCACGTGGCTATGTCATTGCCCTGGGTGGGCGGAGTCACCTAGTGCAG”, the binding signal was 12000 fluorescence intensity (a.u.). In the case of “CGGCGCCTAGACTGCGTATCGTAGCTGTCGAACGTGTCGTCGGAGTCACCTAGTGCAG”, the binding signal is 3640 fluorescence intensity (a.u.).

These data come from publication PMC7819943, “Rice protein-binding microarrays: a tool to detect cis-acting elements near promoter regions in rice”.
